Experimental data as given in PubChem BioAssay AID1159580 (chemical genetic matrix, 2015).
The campaign covered roughly 5,500 compounds. About 2,000 (36%) were called active. Not shown: some 18% with an inconclusive outcome. Rule as the data show it: active = normalized growth mostly below about 0.91 (no sharp cut-off); inconclusive = no clear call, values can overlap the other calls; inactive = mostly above about 0.92. The list shows a part of the results.

Experiment: chemical genetic growth profiling, strain panel (AID 1159580);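 also: tested at 20 µM; growth read once vehicle control cultures reached saturation at 30 °C; 1 = growth at the plate median or of vehicle wells; lower values mean less growth of the strain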
Settings: growth OD

Measured: normalized growth

O=C(O)/C=C/c1ccc(O)c(O)c1
inactive: S. cerevisiae deletion strains, locus YJR043C, strain POL32, active compounds read low 1.01 | S. cerevisiae deletion strains, locus YJR066W, strain TOR1, active compounds read low 0.95 | S. cerevisiae deletion strains, locus YKL009W, strain mrt4, active compounds read low 1.05 | S. cerevisiae deletion strains, locus YKL068W, active compounds read low 1.01 | S. cerevisiae deletion strains, locus YKL085W, strain MDH1 (second series), active compounds read low 1.02 | S. cerevisiae deletion strains, locus YKL085W, strain MDH1, active compounds read low 1.02 | S. cerevisiae deletion strains, locus YKL160W, strain elf1, active compounds read low 1 | S. cerevisiae deletion strains, locus YKL190W, strain CNB1, active compounds read low 1.01 | S. cerevisiae deletion strains, locus YKR001C, strain vps1, active compounds read low 1 | S. cerevisiae deletion strains, locus YKR026C, strain gcn3, active compounds read low 1 | S. cerevisiae deletion strains, locus YKR091W, strain srl3, active compounds read low 1 | S. cerevisiae deletion strains, locus YLL001W, strain dnm1, active compounds read low 0.992 | S. cerevisiae deletion strains, locus YLL026W, active compounds read low 0.992 | S. cerevisiae deletion strains, locus YLL041C, strain sdh2, active compounds read low 1 | S. cerevisiae deletion strains, locus YLR027C, strain aat2, active compounds read low 0.989 | S. cerevisiae deletion strains, locus YLR039C, strain RIC1, active compounds read low 1.01 | S. cerevisiae deletion strains, locus YLR058C, strain SHM2, active compounds read low 1.01 | S. cerevisiae deletion strains, locus YLR102C, strain apc9, active compounds read low 1.01 | S. cerevisiae deletion strains, locus YLR113W, strain HOG1, active compounds read low 0.985 | S. cerevisiae deletion strains, locus YLR221C, strain rsa3, active compounds read low 1 | S. cerevisiae deletion strains, locus YLR258W, strain gsy2, active compounds read low 0.999 | S. cerevisiae deletion strains, locus YLR262C, strain YPT6 (second series), active compounds read low 0.993 | S. cerevisiae deletion strains, locus YLR262C, strain YPT6, active compounds read low 0.998 | S. cerevisiae deletion strains, locus YLR268W, strain sec22, active compounds read low 1.03 | S. cerevisiae deletion strains, locus YLR320W, strain mms22, active compounds read low 1.02 | S. cerevisiae deletion strains, locus YLR330W, strain CHS5, active compounds read low 1.02 | S. cerevisiae deletion strains, locus YLR342W, strain FKS1 (second series), active compounds read low 1.07 | S. cerevisiae deletion strains, locus YLR342W, strain FKS1, active compounds read low 1.01 | S. cerevisiae deletion strains, locus YLR357W, strain rsc2, active compounds read low 1.01 | S. cerevisiae deletion strains, locus YLR370C, strain arc18, active compounds read low 1 | S. cerevisiae deletion strains, locus YLR371W, strain rom2, active compounds read low 1.01 | S. cerevisiae deletion strains, locus YLR384C, strain iki3, active compounds read low 0.999 | S. cerevisiae deletion strains, locus YLR418C, strain cdc73, active compounds read low 1.05 | S. cerevisiae deletion strains, locus YML016C, strain PPZ1, active compounds read low 1.01 | S. cerevisiae deletion strains, locus YML032C, strain rad52, active compounds read low 0.998 | S. cerevisiae deletion strains, locus YML120C, strain ndi1, active compounds read low 1.01 | S. cerevisiae deletion strains, locus YML124C, strain tub3, active compounds read low 1 | S. cerevisiae deletion strains, locus YMR058W, strain fet3, active compounds read low 1.01 | S. cerevisiae deletion strains, locus YMR078C, strain ctf18, active compounds read low 1.01 | S. cerevisiae deletion strains, locus YMR125W, strain sto1, active compounds read low 1 | S. cerevisiae deletion strains, locus YMR129W, active compounds read low 1 | S. cerevisiae deletion strains, locus YMR205C, strain PFK2, active compounds read low 0.999 | S. cerevisiae deletion strains, locus YMR223W, strain ubp8, active compounds read low 0.997 | S. cerevisiae deletion strains, locus YMR231W, strain pep5, active compounds read low 0.98 | S. cerevisiae deletion strains, locus YMR307W, strain GAS1, active compounds read low 1.04 | S. cerevisiae deletion strains, locus YNL067W, strain RPL9B, active compounds read low 0.994 | S. cerevisiae deletion strains, locus YNL071W, strain lat1, active compounds read low 1.01 | S. cerevisiae deletion strains, locus YNL153C, strain GIM3, active compounds read low 0.999 | S. cerevisiae deletion strains, locus YNL175C, strain NOP13, active compounds read low 1 | S. cerevisiae deletion strains, locus YNL183C, strain NPR1, active compounds read low 0.971 | S. cerevisiae deletion strains, locus YNL197C, strain WHI3, active compounds read low 1.01 | S. cerevisiae deletion strains, locus YNL209W, strain ssb2, active compounds read low 0.998 | S. cerevisiae deletion strains, locus YNL224C, strain SQS1, active compounds read low 0.997 | S. cerevisiae deletion strains, locus YNL233W, strain BNI4, active compounds read low 1 | S. cerevisiae deletion strains, locus YNL248C, strain rpa49, active compounds read low 1 | S. cerevisiae deletion strains, locus YNL250W, strain rad50, active compounds read low 1 | S. cerevisiae deletion strains, locus YNL271C, strain bni1, active compounds read low 0.998 | S. cerevisiae deletion strains, locus YNL298W, strain CLA4, active compounds read low 0.98 | S. cerevisiae deletion strains, locus YNL307C, strain MCK1, active compounds read low 1.01 | S. cerevisiae deletion strains, locus YNL322C, strain KRE1 (second series), active compounds read low 0.998 | S. cerevisiae deletion strains, locus YNL322C, strain KRE1, active compounds read low 1.02 | S. cerevisiae deletion strains, locus YNR049C, strain mso1, active compounds read low 1.01 | S. cerevisiae deletion strains, locus YNR052C, strain pop2, active compounds read low 0.993 | S. cerevisiae deletion strains, locus YOL012C, strain htz1 0.725 | S. cerevisiae deletion strains, locus YOL147C, strain pex11, active compounds read low 1.01 | S. cerevisiae deletion strains, locus YOR001W, strain rrp6, active compounds read low 1.02 | S. cerevisiae deletion strains, locus YOR061W, strain CKA2, active compounds read low 1.02 | S. cerevisiae deletion strains, locus YOR069W, strain VPS5, active compounds read low 1.01 | S. cerevisiae deletion strains, locus YOR070C, strain gyp1, active compounds read low 0.972 | S. cerevisiae deletion strains, locus YOR080W, strain dia2, active compounds read low 1 | S. cerevisiae deletion strains, locus YOR083W, strain WHI5 (second series), active compounds read low 1.01 | S. cerevisiae deletion strains, locus YOR083W, strain WHI5, active compounds read low 1 | S. cerevisiae deletion strains, locus YOR106W, strain vam3, active compounds read low 1.04 | S. cerevisiae deletion strains, locus YOR136W, strain idh2, active compounds read low 1.02 | S. cerevisiae deletion strains, locus YOR144C, strain elg1, active compounds read low 1.01 | S. cerevisiae deletion strains, locus YOR184W, strain ser1, active compounds read low 1 | S. cerevisiae deletion strains, locus YOR231W, strain MKK1, active compounds read low 1.03 | S. cerevisiae deletion strains, locus YOR265W, strain rbl2, active compounds read low 0.988 | S. cerevisiae deletion strains, locus YOR270C, strain vph1, active compounds read low 1 | S. cerevisiae deletion strains, locus YOR290C, strain snf2, active compounds read low 1.01 | S. cerevisiae deletion strains, locus YOR316C, strain cot1, active compounds read low 1 | S. cerevisiae deletion strains, locus YPL051W, strain arl3, active compounds read low 0.994 | S. cerevisiae deletion strains, locus YPL055C, strain LGE1, active compounds read low 1.01 | S. cerevisiae deletion strains, locus YPL078C, strain atp4, active compounds read low 1 | S. cerevisiae deletion strains, locus YPL106C, strain sse1, active compounds read low 0.992 | S. cerevisiae deletion strains, locus YPL240C, strain hsp82, active compounds read low 1 | S. cerevisiae deletion strains, locus YPL256C, strain CLN2, active compounds read low 0.985 | S. cerevisiae deletion strains, locus YPR119W, strain clb2, active compounds read low 1.01 | S. cerevisiae deletion strains, locus YPR141C, strain kar3, active compounds read low 1.04 | S. cerevisiae deletion strains, locus YPR163C, strain tif3, active compounds read low 1 | S. cerevisiae deletion strains, locus YPR167C, strain met16, active compounds read low 1.02 | S. cerevisiae deletion strains, strain wtn01, active compounds read low 1.04 | S. cerevisiae strains, strain wild type, active compounds read low 1.01
